# From PubChem BioAssay (NCATS)
# Where “and” joins values, the source holds several entries; their conditions need not be identical. Equal entries are not always repeated. Unmarked numbers belong to inactive results. Records with an inconclusive call do not appear. Calls of active or inactive are those of the source. Unless noted, calls come from the whole dose curve.
# How the values were obtained:
# [1] = AP1 Signaling Pathway (AID 357; active = well fitted curve in either direction with a large enough effect, not every such curve was filed as active;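 note: ME-180 reporter cells stimulated with EGF at its EC50 level; % is set by controls: 0 for no effect and ±100 for the full control effect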); settings: ME-180 AP-1-bla reporter, EGF-induced, beta-lactamase ratio, 5 h; at 38 µM (top of the series) unless noted
# Procedure, shortened: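 Titration-series screen for positive or negative modulators of EC50 EGF-induced signaling in ME-180 cells carrying an AP-1-driven beta-lactamase reporter. After 5 hours at 37 degrees Celsius, CCF4 460nm/530nm emission ratio gave %Activity; AC50 values derived.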
# [2] = NFAT Signaling Pathway (AID 444; active = well fitted curve in either direction with a large enough effect, not every such curve was filed as active;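 note: carbachol stimulus at about its EC50 of 1 µM final; % is set by controls: 0 for no effect and ±100 for the full control effect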); settings: Jurkat NFAT-bla M1, carbachol, beta-lactamase ratio, 5 h; at 38 µM (top of the series) unless noted
# Procedure, shortened: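 Jurkat cells with NFAT-driven β-lactamase reporter and co-expressed M1 receptor, stimulated with carbachol (final 1 uM, ~EC50), compound titration, 5 h at 37 °C. CCF4 loaded 1 h at RT; 460/530 nm ratio gave %activity and AC50.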
# [3] = target: Glucocorticoid receptor (Homo sapiens) (UniProt P04150); test: GR-GFP Redistribution (AID 450;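 active = compounds whose dose series gives a full or clear partial fitted curve of increased nuclear translocation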; note: potency is the fitted concentration of half-maximal effect); settings: U2OS GR-GFP nuclear translocation, laser cytometry, 2 h
# Chain of Glucocorticoid receptor (Homo sapiens) (P04150 whole entry, looked up, the tested form may be a part): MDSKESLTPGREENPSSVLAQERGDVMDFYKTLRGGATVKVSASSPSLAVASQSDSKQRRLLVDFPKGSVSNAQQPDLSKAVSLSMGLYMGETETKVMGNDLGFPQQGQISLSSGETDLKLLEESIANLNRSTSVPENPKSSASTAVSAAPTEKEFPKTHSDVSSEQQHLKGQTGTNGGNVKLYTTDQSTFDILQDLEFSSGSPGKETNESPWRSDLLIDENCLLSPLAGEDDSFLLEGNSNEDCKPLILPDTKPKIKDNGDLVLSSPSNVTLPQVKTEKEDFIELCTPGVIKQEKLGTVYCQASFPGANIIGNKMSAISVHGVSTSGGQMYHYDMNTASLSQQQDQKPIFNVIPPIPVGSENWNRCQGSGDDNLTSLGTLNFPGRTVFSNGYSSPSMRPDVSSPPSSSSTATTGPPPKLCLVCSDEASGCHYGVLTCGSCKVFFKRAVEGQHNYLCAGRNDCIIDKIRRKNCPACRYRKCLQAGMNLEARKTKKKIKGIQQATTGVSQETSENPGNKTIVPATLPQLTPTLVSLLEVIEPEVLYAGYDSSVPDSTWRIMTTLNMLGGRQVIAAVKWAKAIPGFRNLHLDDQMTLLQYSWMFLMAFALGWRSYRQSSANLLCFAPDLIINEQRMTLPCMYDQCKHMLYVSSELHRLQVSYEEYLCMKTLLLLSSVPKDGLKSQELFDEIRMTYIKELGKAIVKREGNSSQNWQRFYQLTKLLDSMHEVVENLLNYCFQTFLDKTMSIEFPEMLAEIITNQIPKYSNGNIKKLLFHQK
# [4] = target: Glucocorticoid receptor (Homo sapiens) (UniProt P04150); test: GR-EFC Redistribution (AID 451); settings: CHO-K1 GR-EFC translocation, beta-gal luminescence, 2 h; note: potency is the fitted concentration of half-maximal effect
# Procedure, shortened: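 CHO-K1 cells expressing nuclear EA and GR-ED fragments of b-gal; compounds titrated up to 46 uM final, 2 h at 37 C. GR nuclear translocation read as complemented b-gal luminescence after 1 h RT detection.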
# [5] = Stat Signaling Pathway (AID 446; active = well fitted curve in either direction with a large enough effect, not every such curve was filed as active;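 note: ME-180 cervical cancer cells given 40 pM IL-6 alongside compound; SIE-controlled beta-lactamase reporter measured as 460/530 nm FRET emission ratio; % is set by controls: 0 for no effect and ±100 for the full control effect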); settings: ME-180 (cervical carcinoma) SIE beta-lactamase reporter, IL-6 stimulated, 5 h; at 38 µM (top of the series) unless noted
# Procedure, shortened: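 Compound effects on IL-6-induced STAT reporter activity were measured in ME-180 cells. After overnight culture, cells were co-treated with 40 pM IL-6 for 5 hrs before beta-lactamase substrate loading at room temperature.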
# [6] = target: Mitogen-activated protein kinase 10 (Mus musculus) (UniProt Q61831); test: JNK3 AlphaScreen Assay (AID 530; active = well fitted curve in either direction with a large enough effect, not every such curve was filed as active;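 note: kinase came from lysate of stimulated human HepG2 cells; signal reports phosphorylation of biotinylated GST-cJun 1-79 at Ser73 with 10 µM ATP; % is set by controls: 0 for no effect and ±100 for the full control effect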)
# Procedure, shortened: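 Activity was read by AlphaScreen after JNK3-containing HepG2 lysate (cytokine pre-activated) phosphorylated biotinylated GST-cJun with 10 uM ATP at room temperature. Phospho-Ser73 cJun antibody with Protein-A acceptor beads provided detection.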
# [7] = target: Cytochrome P450 1A2 (Homo sapiens) (UniProt P05177); test: p450-cyp1a2 (AID 410); note: potency is the fitted concentration of half-maximal effect;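 for activity change, negative = inhibition: -100% = full effect of reference inhibitor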
# Chain of Cytochrome P450 1A2 (Homo sapiens) (P05177 whole entry, looked up): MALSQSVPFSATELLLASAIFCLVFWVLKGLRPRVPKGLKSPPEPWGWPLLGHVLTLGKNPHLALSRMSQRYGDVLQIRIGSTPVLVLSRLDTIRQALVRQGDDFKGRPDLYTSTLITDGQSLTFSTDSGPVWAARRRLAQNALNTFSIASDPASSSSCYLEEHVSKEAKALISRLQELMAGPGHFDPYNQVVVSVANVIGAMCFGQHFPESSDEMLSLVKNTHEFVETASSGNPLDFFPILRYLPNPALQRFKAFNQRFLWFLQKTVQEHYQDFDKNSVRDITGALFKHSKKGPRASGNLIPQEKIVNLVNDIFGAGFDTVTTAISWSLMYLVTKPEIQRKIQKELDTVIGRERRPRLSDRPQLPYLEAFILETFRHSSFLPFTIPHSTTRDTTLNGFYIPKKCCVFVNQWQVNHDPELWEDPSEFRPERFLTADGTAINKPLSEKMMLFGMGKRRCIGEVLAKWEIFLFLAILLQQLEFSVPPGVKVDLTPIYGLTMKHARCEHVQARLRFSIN
# Procedure, shortened: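 Luminescent demethylation readout: Luciferin-ME (100uM, equal to Km) turned over by 20nM CYP1A2 for 60 min at room temperature after NADPH regeneration addition, following 10 min compound preincubation. Normalization used 57 uM furafylline as full inhibition.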
structure (smiles),measurement,setting,value
CC1CNCCN1S(=O)(=O)c1cccc2cnccc12 (stereo not given),"activity change, negative = inhibition",[1],2.59% [at 17.2 µM]
same,"activity change, negative = inhibition",[2],4.83% [at 17.2 µM]
same,Potency,[3],> 20.6 µM
O=c1[nH]c2cc(Cl)ccc2c(O)c1-c1ccc(Oc2ccccc2)cc1,"activity change, negative = inhibition",[1],3.01%
same,Potency,[3],> 46 µM
same,Potency,[4],> 46 µM
COc1ccccc1N1CCN(CCCNc2c(C)c(=O)n(C)c(=O)n2C)CC1,"activity change, negative = inhibition",[1],8.51%
same,"activity change, negative = inhibition",[2],-22.9%
same,"activity, negative = inhibition",[5],0.762%
same,Potency,[3],> 46 µM
same,Potency,[4],> 46 µM
same,outcome,[6],inactive
N#C/C(=C\c1ccc(O)c(O)c1)C(=O)NCCCNC(=O)/C(C#N)=C/c1ccc(O)c(O)c1,"activity change, negative = inhibition",[1],-12.1%
same,"activity change, negative = inhibition",[2],7.05%
same,Potency,[3],> 46 µM
same,Potency,[4],> 46 µM
NC(=O)CNCCC(c1ccccc1)c1ccccc1,"activity change, negative = inhibition",[1],-7.75%
same,Potency,[3],> 46 µM
same,Potency,[4],> 46 µM
O=c1onc2n1-c1cc(Br)ccc1OC2,"activity change, negative = inhibition",[1],1.26%
same,"activity change, negative = inhibition",[2],3.41%
same,Potency,[3],> 46 µM
same,Potency,[4],> 46 µM
Nn1nnc2ccccc21,"activity change, negative = inhibition",[1],1.19%
same,"activity change, negative = inhibition",[2],4.59%
same,"activity, negative = inhibition",[5],9.14%
same,Potency,[3],> 46 µM
same,Potency,[4],> 46 µM
same,outcome,[6],inactive
Nc1ncnc2c1ncn2C1CCCC1,"activity change, negative = inhibition",[1],-12.9%
same,Potency,[3],> 46 µM
same,Potency,[4],> 46 µM
same,outcome,[6],inactive
O=C(O)Cc1c[nH]c2ccc(O)cc12,"activity change, negative = inhibition",[1],21.9%
same,"activity change, negative = inhibition",[2],6.87%
same,Potency,[3],> 46 µM
same,Potency,[4],> 46 µM
same,outcome,[6],inactive
NCCCCN,"activity change, negative = inhibition",[1],15.3%
same,Potency,[3],> 46 µM
N[C@@H](Cc1ccc(O)c(I)c1)C(=O)O,"activity change, negative = inhibition",[1],9.71% [at 17.2 µM]
same,"activity change, negative = inhibition",[2],-2.26% [at 17.2 µM]
same,Potency,[3],> 20.6 µM
CC(C)NCC(O)COc1ccc(CC(N)=O)cc1 (stereo not given),"activity change, negative = inhibition",[1],5.57% [at 17.2 µM]
same,"activity, negative = inhibition",[5],14% [at 17.2 µM]
O=c1oc(Cl)c(Cl)c2ccccc12,Potency,[7],1 µM (active)
same,"activity, negative = inhibition",[5],22.3% (active)
same,Potency,[3],> 46 µM
same,Potency,[4],> 46 µM
COc1cc(/C=C(\C#N)C(=O)c2ccc(O)c(O)c2)cc(I)c1O,"activity change, negative = inhibition",[2],8.66%
same,Potency,[3],> 46 µM
same,Potency,[4],> 46 µM
CN1CCc2cc(Cl)c(O)cc2[C@@H](c2ccccc2)C1,Potency,[3],> 46 µM
same,Potency,[4],> 46 µM
same,outcome,[6],inactive
CCCCOC(=O)NS(=O)(=O)c1sc(CC(C)C)cc1-c1ccc(Cn2c(CC)nc3c(C)cc(C)nc32)cc1,Potency,[3],> 46 µM
same,Potency,[4],> 46 µM
same,outcome,[6],inactive
Fc1ccc(CN(C2=NCCN2)c2c(Cl)cccc2Cl)cc1,Potency,[7],inactive
same,"activity change, negative = inhibition",[2],-21.2%
same,"activity, negative = inhibition",[5],-4.64%
same,Potency,[3],> 46 µM
same,Potency,[4],> 46 µM
same,outcome,[6],inactive
NCCNS(=O)(=O)c1cccc2c(Cl)cccc12,Potency,[3],> 46 µM
same,Potency,[4],> 46 µM
same,outcome,[6],inactive
CC1CCN(CC[C@H]2CCCN2S(=O)(=O)c2cccc(O)c2)CC1,Potency,[3],> 46 µM
same,Potency,[4],> 46 µM
CCc1ccc2c(-c3cccc(Cl)c3)nc(=O)n(CC)c2n1,Potency,[7],0.126 µM (active)
same,Potency,[3],> 46 µM
same,Potency,[4],> 46 µM
N[C@@H](CS(=O)O)C(=O)O,Potency,[3],> 46 µM
same,Potency,[4],> 46 µM
CCCc1c(-c2ccc(O)cc2)nn(-c2ccc(O)cc2)c1-c1ccc(O)cc1,Potency,[7],15.8 µM (active) and 20 µM (active)
same,Potency,[3],> 46 µM
same,Potency,[4],> 46 µM
same,outcome,[6],inactive
CCCCCC[C@@H]([C@@H](C)O)n1cnc2c(N)ncnc21,Potency,[3],> 46 µM
same,Potency,[4],> 46 µM
CCCn1c(=O)c(C)cn2nc(N)nc12,Potency,[3],> 46 µM
same,Potency,[4],> 46 µM
same,outcome,[6],inactive
CC[C@H](NC(=O)c1c(C)c(-c2ccccc2)nc2ccccc12)c1ccccc1,"activity change, negative = inhibition",[2],2.54%
same,Potency,[3],> 46 µM
same,Potency,[4],> 46 µM
CCCC(=O)NCCc1c2n(c3ccc(OC)cc13)CCCc1ccccc1-2,Potency,[3],> 46 µM
same,Potency,[4],> 46 µM
same,outcome,[6],inactive
O=C(N[C@@H](Cc1ccccc1)C(=O)CCl)OCc1ccccc1,Potency,[7],3.16 µM (active)
same,"activity change, negative = inhibition",[2],-11.8% (active)
same,"activity, negative = inhibition",[5],-59.3% (active)
same,Potency,[3],> 46 µM
same,Potency,[4],> 46 µM
CCCCCCCC/C=C\CCCCCCCC(=O)NCCc1ccc(O)c(O)c1,Potency,[3],> 46 µM
same,Potency,[4],> 46 µM
CC(C)NC[C@H](O)COc1cccc2ccccc12,Potency,[7],0.2 µM (active)
CNCCNS(=O)(=O)c1cccc2cnccc12,Potency,[7],inactive
same,"activity change, negative = inhibition",[2],-11.3%
same,Potency,[3],> 46 µM
same,Potency,[4],> 46 µM
CCN(c1nc(N)c(C(=O)N=C(N)N)nc1Cl)C(C)C,"activity change, negative = inhibition",[1],29.9%
same,Potency,[4],> 46 µM
same,outcome,[6],inactive
O=C(O)c1ccccc1Nc1cccc(OCc2ccc3ccccc3n2)c1,Potency,[7],12.6 µM (active) and 1 µM (active)
same,Potency,[3],> 46 µM
same,Potency,[4],> 46 µM
same,outcome,[6],inactive
CCCCCCN(CCCCCC)C(=O)Cc1c(-c2ccc(F)cc2)[nH]c2ccccc12,Potency,[3],> 46 µM
same,Potency,[4],> 46 µM
NC[C@@H]1O[C@H](c2ccccc2)Cc2c1ccc(O)c2O,Potency,[3],> 46 µM
same,Potency,[4],> 46 µM
same,outcome,[6],inactive
COc1cc2c(CCNC(C)=O)c[nH]c2cc1O,Potency,[7],31.6 µM (active)
same,"activity change, negative = inhibition",[2],3.14%
same,Potency,[3],> 46 µM
same,Potency,[4],> 46 µM
same,outcome,[6],inactive
N[C@H](C(=O)O)[C@H](O)C(=O)O,Potency,[3],> 46 µM
same,Potency,[4],> 46 µM
same,outcome,[6],inactive
CN(C)CCCc1cc(C(=O)Nc2ccc(-c3ccncc3)cc2)ccc1O,Potency,[7],39.8 µM (active)
same,Potency,[3],> 46 µM
same,Potency,[4],> 46 µM
same,outcome,[6],inactive
CN(C)S(=O)(=O)c1ccc2c(c1)/C(=C/c1cc3c([nH]1)CCCC3)C(=O)N2,Potency,[7],0.316 µM (active)
same,Potency,[4],> 46 µM
same,outcome,[6],inactive
C/C(=C\c1ccc(C(=O)O)cc1)c1ccc2c(c1)C(C)(C)CCC2(C)C,Potency,[3],> 46 µM
same,Potency,[4],> 46 µM
same,outcome,[6],inactive
CC[C@@H]1Cc2cc(O)ccc2C2=C1c1ccc(O)cc1C[C@H]2CC,Potency,[3],> 46 µM
same,Potency,[4],> 46 µM
same,outcome,[6],inactive
C=C1C(=O)O[C@@H]2[C@H]3O[C@]3(C)CCC=C(C)CC[C@@H]12,Potency,[7],10 µM (active)
same,Potency,[4],> 46 µM
Oc1cc(O)c2c(c1)O[C@H](c1ccc(O)c(O)c1)[C@@H](O)C2,Potency,[7],inactive
same,Potency,[3],> 46 µM
same,Potency,[4],> 46 µM
COC(=O)[C@H](NC(=O)c1cc(-c2ccccc2)nc2ccccc12)c1ccccc1,Potency,[3],> 46 µM
same,Potency,[4],> 46 µM
O=C1Nc2ccc(I)cc2/C1=C/c1cc(Br)c(O)c(Br)c1,Potency,[3],> 46 µM
same,Potency,[4],> 46 µM
CC(C)(C)c1cc(/C=C(\C#N)C(N)=S)cc(C(C)(C)C)c1O,"activity change, negative = inhibition",[2],-95.5% (active)
same,Potency,[3],> 46 µM
same,Potency,[4],> 46 µM
N#C/C(=C\c1ccc(O)c(O)c1)C(=O)NCCc1ccccc1,Potency,[7],10 µM (active)
same,"activity, negative = inhibition",[5],-24%
same,Potency,[4],> 46 µM
same,outcome,[6],inactive
